Measured values as given in the supplement of paper PMC12067093, “Discovery and optimisation of a covalent ligand for TRIM25 and its application to targeted protein ubiquitination” (Chemical Science, 2025).
The full data set covers some 21,000 targets. This sample favours those with the largest changes.

Compound: CC1Cc2ccccc2N1C(=O)C1CCCN(C1)C(=O)CCl (mixture of isomers) [TRIM25 ligand 11 (diastereomer mixture)]
Test: probe-labelled cysteine peptide fold change vs DMSO (competition) (log2 fold change); higher = less target engagement (more negative = stronger competition)
Conditions: THP-1, incubation time: 4 h
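Note: competitive chemoproteomic profiling in live THP-1 cells with an iodoacetamide desthiobiotin (IA-DTB) probe, comparing probe-labelled peptide intensities in compound-treated cells against DMSO-treated controls.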

Sequence of UniProt O43823 (O43823 whole entry, looked up): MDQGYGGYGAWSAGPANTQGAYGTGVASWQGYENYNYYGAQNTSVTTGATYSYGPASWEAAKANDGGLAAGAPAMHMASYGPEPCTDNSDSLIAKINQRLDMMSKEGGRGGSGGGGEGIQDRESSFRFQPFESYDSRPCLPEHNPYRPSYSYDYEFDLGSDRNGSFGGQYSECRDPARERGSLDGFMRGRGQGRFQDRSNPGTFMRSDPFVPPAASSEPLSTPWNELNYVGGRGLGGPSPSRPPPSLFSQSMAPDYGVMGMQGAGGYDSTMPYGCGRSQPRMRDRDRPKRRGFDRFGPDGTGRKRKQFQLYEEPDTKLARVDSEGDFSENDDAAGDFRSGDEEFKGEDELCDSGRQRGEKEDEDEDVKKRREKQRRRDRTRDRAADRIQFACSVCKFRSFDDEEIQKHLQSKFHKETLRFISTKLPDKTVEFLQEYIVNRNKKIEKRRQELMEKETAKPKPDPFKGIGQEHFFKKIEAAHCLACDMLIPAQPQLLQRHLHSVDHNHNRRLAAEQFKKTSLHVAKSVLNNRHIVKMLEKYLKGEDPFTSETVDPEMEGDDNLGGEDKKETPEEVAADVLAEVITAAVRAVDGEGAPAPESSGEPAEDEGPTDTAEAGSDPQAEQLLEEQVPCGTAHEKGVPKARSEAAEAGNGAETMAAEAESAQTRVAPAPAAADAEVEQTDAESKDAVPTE
Sequence of UniProt Q9ULJ7 (Q9ULJ7 whole entry, looked up): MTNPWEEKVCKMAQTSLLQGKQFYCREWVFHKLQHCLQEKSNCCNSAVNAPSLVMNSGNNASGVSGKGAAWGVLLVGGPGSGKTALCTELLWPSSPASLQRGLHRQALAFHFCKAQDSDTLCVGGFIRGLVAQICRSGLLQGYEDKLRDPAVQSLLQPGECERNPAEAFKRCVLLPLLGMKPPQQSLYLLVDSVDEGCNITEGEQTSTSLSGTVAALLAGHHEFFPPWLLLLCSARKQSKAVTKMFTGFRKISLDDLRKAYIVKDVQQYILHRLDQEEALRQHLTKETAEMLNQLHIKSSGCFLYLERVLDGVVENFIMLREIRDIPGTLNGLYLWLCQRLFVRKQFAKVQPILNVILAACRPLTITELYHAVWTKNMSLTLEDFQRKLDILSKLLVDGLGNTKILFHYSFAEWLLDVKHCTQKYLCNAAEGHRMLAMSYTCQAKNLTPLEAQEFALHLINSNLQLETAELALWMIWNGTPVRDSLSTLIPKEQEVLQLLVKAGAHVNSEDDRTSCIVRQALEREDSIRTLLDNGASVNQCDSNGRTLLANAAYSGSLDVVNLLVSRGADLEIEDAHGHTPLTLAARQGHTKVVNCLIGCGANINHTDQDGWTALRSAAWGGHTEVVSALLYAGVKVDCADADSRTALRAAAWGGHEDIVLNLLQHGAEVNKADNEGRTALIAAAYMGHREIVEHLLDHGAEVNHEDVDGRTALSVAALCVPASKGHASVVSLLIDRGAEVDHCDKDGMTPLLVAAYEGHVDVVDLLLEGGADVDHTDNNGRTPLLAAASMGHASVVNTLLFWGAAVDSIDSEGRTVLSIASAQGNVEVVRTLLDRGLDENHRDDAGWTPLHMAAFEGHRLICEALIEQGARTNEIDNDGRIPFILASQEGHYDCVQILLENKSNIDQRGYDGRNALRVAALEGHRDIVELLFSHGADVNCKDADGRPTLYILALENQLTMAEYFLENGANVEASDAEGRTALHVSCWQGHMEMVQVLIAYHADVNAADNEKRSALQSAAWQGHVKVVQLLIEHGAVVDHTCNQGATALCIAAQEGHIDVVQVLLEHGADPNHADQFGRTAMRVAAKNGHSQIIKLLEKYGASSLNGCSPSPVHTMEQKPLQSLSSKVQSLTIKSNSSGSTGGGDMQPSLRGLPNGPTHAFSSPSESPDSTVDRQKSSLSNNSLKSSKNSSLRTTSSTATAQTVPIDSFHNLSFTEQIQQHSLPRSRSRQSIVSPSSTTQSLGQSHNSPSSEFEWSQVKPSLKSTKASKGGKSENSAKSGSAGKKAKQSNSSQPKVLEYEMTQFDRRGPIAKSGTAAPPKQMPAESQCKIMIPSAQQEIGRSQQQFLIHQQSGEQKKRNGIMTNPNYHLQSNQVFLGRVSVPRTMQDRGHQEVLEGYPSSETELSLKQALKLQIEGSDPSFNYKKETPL
Sequence of UniProt P32121 (P32121 whole entry, looked up): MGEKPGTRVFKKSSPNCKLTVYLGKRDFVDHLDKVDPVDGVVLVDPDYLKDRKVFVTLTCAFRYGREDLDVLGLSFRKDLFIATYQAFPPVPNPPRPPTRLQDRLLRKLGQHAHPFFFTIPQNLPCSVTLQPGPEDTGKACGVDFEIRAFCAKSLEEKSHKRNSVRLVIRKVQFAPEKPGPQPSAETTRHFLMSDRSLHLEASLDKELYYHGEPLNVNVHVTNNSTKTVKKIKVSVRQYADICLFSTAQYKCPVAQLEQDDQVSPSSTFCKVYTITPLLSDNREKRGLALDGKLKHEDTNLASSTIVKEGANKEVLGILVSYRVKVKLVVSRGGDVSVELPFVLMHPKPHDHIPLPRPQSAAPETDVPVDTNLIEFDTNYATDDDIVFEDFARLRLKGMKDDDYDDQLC
Sequence of UniProt Q01433 (Q01433 whole entry, looked up): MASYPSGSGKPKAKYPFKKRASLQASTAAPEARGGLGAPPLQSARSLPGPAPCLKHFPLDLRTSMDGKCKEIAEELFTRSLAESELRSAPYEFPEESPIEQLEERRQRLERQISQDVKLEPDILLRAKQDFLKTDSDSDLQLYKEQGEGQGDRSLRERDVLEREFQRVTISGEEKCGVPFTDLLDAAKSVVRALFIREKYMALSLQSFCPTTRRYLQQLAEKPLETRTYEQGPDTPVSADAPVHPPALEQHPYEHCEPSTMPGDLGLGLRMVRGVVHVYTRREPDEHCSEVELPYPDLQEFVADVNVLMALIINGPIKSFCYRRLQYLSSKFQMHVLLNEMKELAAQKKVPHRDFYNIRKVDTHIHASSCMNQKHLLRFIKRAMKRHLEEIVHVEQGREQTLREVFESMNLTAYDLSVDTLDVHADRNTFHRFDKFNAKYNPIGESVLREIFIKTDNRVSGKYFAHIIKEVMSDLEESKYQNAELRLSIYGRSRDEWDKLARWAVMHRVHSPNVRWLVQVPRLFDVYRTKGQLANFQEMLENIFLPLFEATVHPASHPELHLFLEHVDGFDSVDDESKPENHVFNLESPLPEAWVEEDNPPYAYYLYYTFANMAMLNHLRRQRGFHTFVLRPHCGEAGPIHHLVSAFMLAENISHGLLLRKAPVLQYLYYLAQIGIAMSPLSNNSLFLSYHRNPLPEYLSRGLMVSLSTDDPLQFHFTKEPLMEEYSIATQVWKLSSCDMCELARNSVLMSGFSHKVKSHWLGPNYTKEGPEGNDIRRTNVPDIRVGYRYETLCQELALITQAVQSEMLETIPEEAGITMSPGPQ
Sequence of UniProt Q02040 (Q02040 whole entry, looked up): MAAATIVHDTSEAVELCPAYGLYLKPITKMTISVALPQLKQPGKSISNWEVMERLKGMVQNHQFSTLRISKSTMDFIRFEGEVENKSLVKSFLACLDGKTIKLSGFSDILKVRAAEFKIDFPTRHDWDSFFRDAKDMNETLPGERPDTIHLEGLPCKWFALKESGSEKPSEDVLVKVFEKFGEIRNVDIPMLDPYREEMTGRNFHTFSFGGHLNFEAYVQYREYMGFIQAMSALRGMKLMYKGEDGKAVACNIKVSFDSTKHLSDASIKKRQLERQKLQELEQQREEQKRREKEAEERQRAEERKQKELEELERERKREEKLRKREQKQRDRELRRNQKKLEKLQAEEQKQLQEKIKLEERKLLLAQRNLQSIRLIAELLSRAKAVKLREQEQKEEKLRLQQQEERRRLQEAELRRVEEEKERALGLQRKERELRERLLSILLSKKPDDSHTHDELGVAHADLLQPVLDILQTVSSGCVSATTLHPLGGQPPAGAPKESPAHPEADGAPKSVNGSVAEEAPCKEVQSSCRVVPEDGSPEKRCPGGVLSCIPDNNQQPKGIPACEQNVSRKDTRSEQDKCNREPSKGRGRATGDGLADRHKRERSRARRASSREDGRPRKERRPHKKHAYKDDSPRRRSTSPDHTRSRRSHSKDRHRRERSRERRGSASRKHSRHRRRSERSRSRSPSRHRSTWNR
Sequence of UniProt O00170 (O00170 whole entry, looked up): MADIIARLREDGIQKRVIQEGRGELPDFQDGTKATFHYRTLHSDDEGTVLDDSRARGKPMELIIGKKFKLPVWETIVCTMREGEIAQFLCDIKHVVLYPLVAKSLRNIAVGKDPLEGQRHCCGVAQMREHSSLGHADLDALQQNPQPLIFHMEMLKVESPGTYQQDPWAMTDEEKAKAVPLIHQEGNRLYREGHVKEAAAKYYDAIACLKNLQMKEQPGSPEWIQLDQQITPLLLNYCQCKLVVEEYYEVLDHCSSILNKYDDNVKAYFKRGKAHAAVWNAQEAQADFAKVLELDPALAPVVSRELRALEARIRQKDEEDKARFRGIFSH
Sequence of UniProt Q9NYG5 (Q9NYG5 whole entry, looked up): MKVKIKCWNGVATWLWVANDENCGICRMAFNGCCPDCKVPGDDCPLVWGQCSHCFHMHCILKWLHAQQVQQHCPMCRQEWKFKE
Sequence of UniProt Q7Z2E3 (Q7Z2E3 whole entry, looked up): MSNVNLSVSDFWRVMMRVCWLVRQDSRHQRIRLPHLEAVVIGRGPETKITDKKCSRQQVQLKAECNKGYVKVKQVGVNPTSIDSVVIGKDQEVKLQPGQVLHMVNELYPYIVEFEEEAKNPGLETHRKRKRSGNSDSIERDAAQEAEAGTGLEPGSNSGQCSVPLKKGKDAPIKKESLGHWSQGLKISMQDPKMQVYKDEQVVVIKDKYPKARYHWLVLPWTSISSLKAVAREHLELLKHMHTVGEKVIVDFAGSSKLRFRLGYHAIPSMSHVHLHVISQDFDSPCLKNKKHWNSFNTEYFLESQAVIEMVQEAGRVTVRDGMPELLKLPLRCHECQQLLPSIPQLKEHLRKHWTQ
Sequence of UniProt Q99766 (Q99766 whole entry, looked up): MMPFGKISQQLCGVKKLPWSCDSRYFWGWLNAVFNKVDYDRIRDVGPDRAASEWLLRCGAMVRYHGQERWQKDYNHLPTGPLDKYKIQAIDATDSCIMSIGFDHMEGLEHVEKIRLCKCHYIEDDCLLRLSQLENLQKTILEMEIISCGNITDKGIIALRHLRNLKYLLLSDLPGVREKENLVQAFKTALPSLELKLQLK

Target	probe-labelled cysteine peptide fold change (10 µM)	probe-labelled cysteine peptide fold change (50 µM)
ALG11_Q2TAA5_72_NQMVIAFFHPYCNAGGGGER (UniProt Q2TAA5)	-0.0377	-0.618
ASAP1_Q9ULH1_652_QTALGNTVLHYCSMYSKPECLK (UniProt Q9ULH1)	0.0362	0.157
APOH_P02749_124_CTEEGK (UniProt P02749)	0.632	0.551
ARHGAP25_P42331_154_VAGTPCGVFGQR (UniProt P42331)	0.0288	-0.103
ATP5F1A_P25705_244_KLYCIYVAIGQK (UniProt P25705)	-0.433	0.0534
ARHGAP45_Q92619_528_SATISYYQMMHMQTAPLPVHFQMLCESSK (UniProt Q92619)	-0.132	-0.236
ARPC1B_O15143_26_TQIAICPNNHEVHIYEK (UniProt O15143)	0.062	0.00851
ANKRD10_Q9NXR5_140_SGSLECISALVANGAHVDLR (UniProt Q9NXR5)	-0.314	-0.119
ANXA11_P50995_384_FNAVLCSR (UniProt P50995)	-0.0174	-0.0325
ARFGEF2_Q9Y6D5_76_YFLPFELACQSK<|>ARFGEF1_Q9Y6D6_88_YFLPFELACQSK (UniProt Q9Y6D6+Q9Y6D5)	-0.179	-0.147
AKAP8_O43823_392+395_IQFACSVCK (UniProt O43823)	-0.0142	0.0345
AKAP17A_Q02040_17_AAATIVHDTSEAVELCPAYGLYLK (UniProt Q02040)	0.583	0.399
AGPS_O00116_226_IVNLACK (UniProt O00116)	0.221	0.311
ANTXR1_Q9H6X2_257_VLCSFK (UniProt Q9H6X2)	0.067	0.257
ARID1A_O14497_2043_EEEQDQGVSCNK (UniProt O14497)	0.662	0.268
ARRB2_P32121_270_CPVAQLEQDDQVSPSSTFCK (UniProt P32121)	0.677	0.57
ARF6_P62330_90_HYYTGTQGLIFVVDCADRDRIDEAR (UniProt P62330)	-0.368	0.0425

Target	probe-labelled cysteine peptide fold change (10 µM)	probe-labelled cysteine peptide fold change (50 µM)
ATP5S_Q99766_134_CHYIEDDCLLR (UniProt Q99766)	-0.0886	0.0874
ATIC_P31939_101_VVACNLYPFVK (UniProt P31939)	-0.0132	0.0726
ASMTL_O95671_274_AEAGEAGQATAEAECHR (UniProt O95671)	-0.103	-0.158
BIN2_Q9UBW5_205_IGCYVTIFQNISNLR (UniProt Q9UBW5)	0.21	0.194
ATF6_P18850_321_ESACQSR<|>ATF6B_Q99941_340_ESACQSR (UniProt Q99941+P18850)	0.753	1.73
AHRR_A9YTQ3_485_DVGEDQVHPPLCHFPQR (UniProt A9YTQ3)	0.678	0.583
ARPC1B_O15143_227_VAWVSHDSTVCLADADK (UniProt O15143)	0.316	0.0213
AP2A1_O95782_492_TVFEALQAPACHENMVK (UniProt O95782)	0.179	0.0904
APTX_Q7Z2E3_161_DAAQEAEAGTGLEPGSNSGQCSVPLK (UniProt Q7Z2E3)	0.282	-0.342
ATP6V1A_P38606_138_WDFTPCK (UniProt P38606)	-0.198	-0.819
ARSA_P15289_493_GEDPALQICCHPGCTPR (UniProt P15289)	0.139	0.309
ANAPC11_Q9NYG5_76_WLHAQQVQQHCPMCR (UniProt Q9NYG5)	-0.122	0.153
AMPD2_Q01433_107_SLPGPAPCLK (UniProt Q01433)	-0.11	-0.295
ANKRD50_Q9ULJ7_113_QALAFHFCK (UniProt Q9ULJ7)	0.472	0.778
AIP_O00170_78_LPVWETIVCTMR (UniProt O00170)	-0.126	1.17
BCAT1_P54687_338_EMFGSGTACVVCPVSDILYK (UniProt P54687)	0.15	0.0428
